Here are results for 26 compounds from PubChem BioAssay AID539 (SRMLSC, 2006).

This assay concerns phosphomevalonate kinase (Streptococcus pneumoniae D39). The assay is described as follows: S. pneumoniae PMK inhibitors, primary screen, biochemical, mevalonate pathway, pilot trial included (AID 539).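 Also: 0% = full reaction with DMSO carrier and 100% = background rate without enzyme reaction.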 As to conditions: purified PMK, PK/LDH-coupled NADH absorbance 340 nm, at 10 µM, stronger effect = higher value.
Setting [1] is: measured here: pilot screen replicates.

SMILES strings stand for the structures. Among all 65,000 compounds or so, about 320 (0.49%) were called active.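 The calls were made as follows: active = top-ranked compounds by inhibition in the single 10 µM screen, taking a fixed number of the strongest; inactive = the rest, inconclusive results apart.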 What follows is part of a selection rich in actives, with near analogues and random picks from the rest.

For `CCN1C(=O)/C(=C2/Sc3ccccc3N2CCCS(=O)(=O)O)SC1=S`, the inhibition is 14% (inactive). Regarding `O=S(=O)(c1ccc(OCC(O)CN2CCN(c3ccccc3Cl)CC2)cc1)N1CCOCC1` (stereo not given), the inhibition was 12% (inactive). On the same count and under the same terms, next, `Cc1csc(NC(=O)CN2CCCCCC2)n1`: 28% (active). With `Cc1csc(NC(=O)C2CCCN2C(=O)OCC(C)C)n1` (stereo not given), the inhibition is 8% (inactive). Still for that read-out and setting: next, `CS(=O)(=O)c1ccc2nc(NC(=O)CN3CCCCCC3)sc2c1`: 3% (inactive). Take `C/C(N)=C(\C#N)C(=O)NCCc1ccccn1`: the inhibition was 11% (inactive). The same compound had an inhibition under setting [1] of 4.5%.

For `Cc1ccc(-c2nc(CS(=O)CC(=O)NC3CCCC3)c(C)o2)cc1` (stereo not given), the inhibition is 0% (inactive). As to `O=C(COC(=O)CCc1c[nH]c(=O)[nH]1)Nc1ccccc1Cl`, the inhibition was 3% (inactive).

`COc1ccc(S(=O)(=O)N2CCCC(C(=O)N3CCN(C)CC3)C2)cc1C` (stereo not given): the inhibition is 10% (inactive).

Regarding `Cc1cccc(Cn2c(SCCO)nc3c2c(=O)n(C)c(=O)n3C)c1`, the inhibition is 12% (inactive). As for `Cc1cc(NC(=O)CN2CCC(O)(c3cccc(F)c3)CC2)no1`, the inhibition was 9% (inactive). The compound further had an inhibition under setting [1] of 0%. With `Cc1ccc(CCNC(=O)C2CCN(S(=O)(=O)N3CCCC3)CC2)cc1`, the inhibition was 0% (inactive). Still for that read-out and setting: next, `CCCS(=O)(=O)N1CCC(C(=O)NCCCN(C)Cc2ccccc2)CC1`: 6% (inactive); `O=C(NCCCN1CCN(Cc2ccccc2)CC1)C1CCN(S(=O)(=O)N2CCCC2)CC1`: 26% (active). Same read-out and setting: the same measure for `O=C(O)CN1C(=O)CC(Cc2ccccc2)C1=O` (stereo not given): 4% (inactive). Still for that read-out and setting: the same measure for `O=C(Nc1ccccc1C(F)(F)F)c1cc(-c2ccc(O)cc2)on1`: 8% (inactive). As for `COc1cccc(CNC(=O)C2CCN(S(=O)(=O)c3cccc4cccnc34)CC2)c1`, the inhibition is 4% (inactive). For the compound `COc1ccc(CNC(=O)C2CCN(S(=O)(=O)N3CCOCC3)CC2)cc1`, the inhibition is 25% (active).

Consider `O=C(O)C1CCN(S(=O)(=O)N2CCOCC2)CC1`, for which the inhibition was 9% (inactive).

On to `CC(C)OC(=O)C(C#N)c1nc2ccccc2nc1N1CCN(Cc2ccccc2)CC1` (stereo not given), for which the inhibition is 12% (inactive). Still for that read-out and setting: the same measure for `O=c1cc(CSc2ccccn2)nc(N2CCN(c3ccccc3)CC2)[nH]1`: 7% (inactive).

With `COc1cc(OC)c(C(=O)NC2CC(C)(C)NC(C)(C)C2)cc1OC`, the inhibition was 6% (inactive). Consider `Cc1coc2c(O)cc3c(c12)OC1(N2CCCCC2)C(=O)NCCCC31` (stereo not given), for which the inhibition is 0% (inactive). Turning to `COc1ccc(C2C3=C(OC(C)=O)c4ccccc4C3=Nc3c2c(=O)n(C)c(=O)n3C)cc1` (stereo not given), the inhibition is 44% (active). This compound gave an inhibition under setting [1] of 2%. On to `Cc1cccc(C2c3c(n(C)c(=O)n(C)c3=O)N=C3c4ccccc4C(=O)C32)c1` (stereo not given), for which the inhibition was 17% (inactive). Under setting [1], the inhibition is 3.5%. As to `COc1ccc(-c2c3c(=O)n(C)c(=O)n(C)c3cn2NC(C)=O)cc1`, the inhibition was 2% (inactive).
